Source: PubChem BioAssay (NCATS)
Records with an inconclusive call do not appear. A call without a number means that no potency is given here. Calls of active or inactive are those of the source. Calls follow the shape of the dose curve; as a rule, active = well fitted curve in the direction sought with a large enough effect; inconclusive = small, poorly fitted or top-dose-only effect, or another doubt; inactive = no such curve, though single readings can be large; an effect the other way counts as inactive or inconclusive.

What was measured:
[1] = molecular target: Aldehyde dehydrogenase, mitochondrial (Homo sapiens) (UniProt P05091); assay: qHTS for Inhibitors of the Aldehyde Dehydrogenase Family (ALDH2) Primary screen (AID 2061308); conditions: ALDH2 enzyme inhibition qHTS, 1536-well; series mostly up to 56 µM; also: nearly all actives have a fitted effect of over 55% in size
[2] = molecular target: Retinaldehyde dehydrogenase 3 (Homo sapiens) (UniProt P47895); assay: qHTS for Inhibitors of the Aldehyde Dehydrogenase Family (ALDH1A3) Primary screen (AID 2061315); conditions: ALDH inhibition qHTS; series mostly up to 56 µM

Structure (SMILES) | Potency [1] | Potency [2]
Cc1nc(CN=C2NC3=C(C(=O)CCC3)C(c3[nH]ncc3Cl)N2)cs1 (stereo not given) | inactive | inactive
Cc1cc(C)nc(NC(=S)N2CCN(c3ccc(Cl)cc3[N+](=O)[O-])CC2)c1 | inactive | inactive
O=C(/C=C/c1cccc(Cl)c1)Nc1cccc([S+](=O)([O-])Nc2ccccc2F)c1 | inactive | inactive
CC(C)c1ccccc1-c1nc(NCc2ccc(-c3cccnc3)cc2)c2ccsc2n1 | inactive | inactive
Cn1ccc2cc(-c3ccc4ncnc(NCc5cccnc5)c4c3)ccc21 | inactive | inactive
CC(=O)Nc1sc2c(c1-c1cccnc1)CCNC2 | inactive | inactive
COc1ccc(CN(Cc2ccccc2)S(=O)(=O)c2ccccc2)cc1COc1ccc(NC(C)=O)cc1 | inactive | inactive
Cc1cc(Nc2nc(-c3ccccc3)nc3ccccc23)n[nH]1 | inactive | inactive
O=[S+]([O-])(c1ccc(OC(F)(F)F)cc1)N1CCN([S+](=O)([O-])c2ccc3c(c2)OCCO3)CC1 | inactive | inactive
O=S(=O)(c1cccc(Br)c1)N1CCN(S(=O)(=O)c2ccc3c(c2)OCCO3)CC1 | inactive | inactive
COc1ccc(C(=O)N(Cc2ccccc2)Cc2ccccc2)c(O)c1 | inactive | inactive
CNc1oc(-c2cccc3c2OC(F)(F)O3)nc1C#N | inactive | inactive
CC(C)n1cc(-c2ccc(Oc3ccccc3)cc2)c2c(N)ncnc21 | inactive | inactive
CN1C(=O)CCc2cc(S(=O)(=O)Nc3ccc(Cl)c(Cl)c3)ccc21 | inactive | inactive
CC(C)Oc1ccccc1C(=O)Nc1nc(-c2ccccc2)cs1 | inactive | inactive
O=C(OCC#CCSc1nnc(-c2cccc3ccccc23)o1)c1ccc(C(F)(F)F)cc1 | inactive | inactive
O=C(OCC#CCSc1nnc(-c2cccc3ccccc23)o1)c1ccc(OC(F)F)cc1 | inactive | inactive
c1ccc(-c2nc(NCc3ccc(-c4cccnc4)cc3)c3ccccc3n2)cc1 | inactive | inactive
CC(C)(C)c1ccc(Nc2nc(C#N)nc(NC3CCCC3)n2)cc1 | inactive | inactive
NC(=O)C1CCN(c2nc(-c3ccc(Br)cc3)cs2)CC1 | inactive | inactive

Structure (SMILES) | Potency [1] | Potency [2]
COc1ccc2c(c1)C=C1Cn3c-2c(C2CCCCC2)c2ccc(cc23)C(=O)NS(=O)(=O)N(C)CCOCCN(C)C1=O | inactive | inactive
O=S(=O)(c1cccc(-c2n[nH]c(=S)n2-c2ccccc2)c1)N1CCCC1 | inactive | inactive
O=S(=O)(c1cccc(O)c1)N1CCN(S(=O)(=O)c2c(F)cccc2F)CC1 | inactive | inactive
Cc1cc(NC(=O)Nc2nnc(-c3cccnc3)s2)ccc1Br | inactive | inactive
Cc1cc(C)nc(NC(=S)N2CCN(c3cncnc3)CC2)c1 | inactive | inactive
COc1ccc(C(=O)N(Cc2cccs2)Cc2cccs2)c(O)c1 | inactive | inactive
Nc1cccc(S(=O)(=O)N2CCN(S(=O)(=O)c3c(F)cccc3F)CC2)c1 | inactive | inactive
CC(=O)Nc1sc2c(c1-c1ccc3[nH]ccc3c1)CCNC2 | inactive | inactive
Cc1ccc(S(=O)(=O)Nc2cc(C)ccc2C(=O)Nc2nc(-c3ccccc3)cs2)cc1 | inactive | inactive
O=C(CNC(=O)c1ccccc1)OC(C(=O)Nc1cc([N+](=O)[O-])ccc1F)c1ccccc1 (stereo not given) | inactive | inactive
CC(C)Cc1ccc(-c2ccc(=O)n(CC(=O)NCCc3ccccc3)n2)cc1 | inactive | inactive
COc1ccc(C2=Nn3c(nnc3-c3ccccc3OC)SC2)cc1O[C@H]1CCOC1 | inactive | inactive
CC(=O)NCc1cc(Cl)c2cccnc2c1O | inactive | inactive
COc1ccccc1CNc1ccc(S(=O)(=O)Nc2nccs2)cc1 | inactive | inactive
O=C(CNC(=O)c1ccc(Cl)c(C(F)(F)F)c1)OC(C(=O)Nc1cc(C(F)(F)F)ccc1Cl)c1ccccc1 (stereo not given) | inactive | inactive
CCOc1ccc(CCNC(=O)C2CCCCC2)cc1OCC | inactive | inactive
Cc1ccc(NS(=O)(=O)c2cc3c(cc2N[C@H](C)CO)NC(=O)CC3)cc1C | inactive | inactive
Cc1ccc(-c2ccc(=O)n(CCNC(C)c3ccco3)n2)cc1 (stereo not given) | inactive | inactive
CCOC(=O)c1nc(NCc2ccccc2)sc1C | inactive | inactive
Fc1cc(F)cc(Nc2nc(NC3CCCC3)nc(C3CO3)n2)c1 (stereo not given) | inactive | inactive
